PNC inhibitor – High Content Assay for Compounds that inhibit the Assembly of the Perinucleolar Compartment | PC3M PTB-GFP, PNC prevalence imaging, 16 h; stronger effect = lower value | activity change (PNC), negative = inhibition, % at 10 µM | 140,000 tested, 3.1% active | AID 2417, 2010;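 active = readout at or below -70, meaning at least 70% loss of cells showing the perinucleolar compartment, a nuclear body marking cancer cells; inconclusive = readout between -30 and a set limit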;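 note: plate controls were DMSO wells for no effect and camptothecin positive control wells for full effect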
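PC3M cells stably expressing PTB-GFP, 750–1000 cells/well, treated 16 h at 37 °C with compound (23 nl of library stock), in duplicate. After paraformaldehyde fixation and Hoechst stain, imaged at 20x; PNC prevalence scored by image analysis.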
12-hLO inh – qHTS Assay for Inhibitors of 12-hLO (12-human lipoxygenase) | Polyunsaturated fatty acid lipoxygenase ALOX12 (Homo sapiens), P18054 | purified 12-hLO, xylenol orange hydroperoxide absorbance | Potency, µM (series often up to 57.1 µM), for the others: at the highest dose activity change, negative = inhibition, usual class: inhibitors | 150,000 tested, 0.12% active | AID 1452, 2008; note: potency is the fitted concentration of half-maximal effect; % is set by controls: 0 for no effect and ±100 for the full control effect; nearly all actives have a fitted effect of over 55% in size
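Hydroperoxide output read as Fe(III)-xylenol orange absorbance, 573-to-405 nm ratio, after 30 min reaction with 40 uM arachidonic acid. Enzyme: 150 nM purified human 12hLO, 15 min compound preincubation; 25 mM Hepes pH 7.0, room temperature.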
NPSR antagonist – qHTS Assay for Antagonists of the Neuropeptide S Receptor: cAMP Signal Transduction; Q6W5P4; CHO-NPSR cells, cAMP TR-FRET, antagonist mode; Potency, µM (titrated, usually from 38.3 µM), for inactives: at the highest dose activity change, negative = inhibition, most hits filed as inhibitors; 220,000 tested, 1% active; AID 1461, 2008; note: potency is the fitted concentration of half-maximal effect; % is set by controls: 0 for no effect and ±100 for the full control effect; nearly all actives have a fitted effect of over 50% in size
Target sequence (Q6W5P4 whole entry, looked up): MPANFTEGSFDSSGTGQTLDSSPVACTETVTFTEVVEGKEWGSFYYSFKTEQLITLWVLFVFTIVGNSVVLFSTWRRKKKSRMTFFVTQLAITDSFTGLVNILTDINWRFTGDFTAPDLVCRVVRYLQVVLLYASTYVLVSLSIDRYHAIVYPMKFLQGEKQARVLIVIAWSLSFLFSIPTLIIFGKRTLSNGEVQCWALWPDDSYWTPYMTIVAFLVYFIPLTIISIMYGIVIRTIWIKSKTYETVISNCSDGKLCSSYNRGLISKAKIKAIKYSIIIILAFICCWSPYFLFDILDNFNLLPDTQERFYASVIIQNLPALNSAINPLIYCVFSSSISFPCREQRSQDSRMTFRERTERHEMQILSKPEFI
HTT aggregate – qHTS Multiplex Assay to Identify Dual Action Probes in a Cell Model of Huntington: Aggregate Formation (GFP); Potency, µM (doses to about 46.1 µM), without a hit: at the highest dose activity change, negative = inhibition, hits mostly inhibitors; 220,000 tested, 1.1% active; PC12 HttQ103-GFP aggregates, Acumen cytometry, 40 h; note: potency is the fitted concentration of half-maximal effect; % is set by controls: 0 for no effect and ±100 for the full control effect; nearly all actives have a fitted effect of over 60% in size
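Ecdysone-promoter PC12 model expressing HTT exon 1 Q103 fused to GFP, induced by tebufenozide at 100 nM final. Compounds titrated; aggregates sized 1–25 µm scored on a 488 nm laser cytometer.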
IMPase cell inh – qHTS Assay for Identifying the Cell-Membrane Permeable IMPase Inhibitors. Inositol monophosphatase 1 (Rattus norvegicus), P97697. CHO-M1 cells, IP1 accumulation, HTRF TR-FRET ratio. inhibition (IP1 accumulation), % at 46.1 µM. 120,000 tested, under 10 active. AID 901, 2007; active = well fitted curve in the direction sought with a large enough effect in the signal ratio, not every such curve was filed as active; inconclusive = small, poorly fitted or top-dose-only effect, or a change in a side signal; inactive = no such curve, though single readings can be large or run the other way; the % refers to the signal ratio;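 note: cells stimulated with carbachol in lithium chloride buffer; plate controls were DMSO basal wells for no effect and reference inhibitor wells for full effect; higher means more IMPase inhibition seen as more IP1 and lower FRET ratio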
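Carbachol-driven Gq signalling in CHO-M1 cells (2000/well) generates IP1. Compounds that block IMPase raise IP1 and so reduce the FRET signal from Eu-anti-IP1 and d2-IP1 after a 10 min room-temperature lysis.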
HTT ATP protect – qHTS Multiplex Assay to Identify Dual Action Probes in a Cell Model of Huntington: Cytoprotection (ATP) | Potency, µM (series often up to 56.4 µM), without a hit: cytoprotection (ATP increase), most hits filed as activators | PC12 HTT-Q103 induced, cytoprotection, ATP luminescence, 40 h | 230,000 tested, 0.14% active; note: potency is the fitted concentration of half-maximal effect; % of control where 0% means no effect; nearly all actives have a fitted effect of over 45% in size
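Rat PC12, Q103 Htt exon1-GFP fusion, ecdysone promoter; tebufenozide inducer 100 nM final; compound titration; qHTS, 1500 cells/well; ATPlite luminescent read.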
* = called active by the depositor; ? = inconclusive; . = no result given; [ ] = another dose, or the depositor's remark. Shown are actives, neighbours in structure and some others; about 3.3% of the full set was active somewhere. Unless noted, calls come from the whole dose curve; as a rule, active = well fitted curve in the direction sought with a large enough effect; inconclusive = small, poorly fitted or top-dose-only effect, or another doubt; inactive = no such curve, though single readings can be large; an effect the other way counts as inactive or inconclusive.

SMILES	PNC inhibitor	12-hLO inh	NPSR antagonist	HTT aggregate	IMPase cell inh	HTT ATP protect
O=S(=O)(c1cccs1)N1CCN(C/C=C/c2ccccc2)CC1	28	-9%	-14%[46.1 µM]	-31%	10	4%[10 µM]
Cc1cc(C)nc(SCNC(=O)c2ccccc2)n1	-9	-6%	-6%[46.1 µM]	-15%	-7	-15%[10 µM]
COc1ccc(NC(=O)c2cnc(C)cn2)c2ncccc12	?	-1%	1%[46.1 µM]	1.8µM*	4	-53%[10 µM]
CCOC(=O)c1ccccc1NC(=O)CSc1nnnn1C	29	-2%	-18%[46.1 µM]	7%	-2	-20%[10 µM]
Nc1nc2ncc(=O)[nH]c2c(=O)[nH]1	.	9%	.	.	.	.
N#CC(=C(/N)Sc1ccccc1N)/C(C#N)=C(/N)Sc1ccccc1N	.	?	.	.	3	-40%[1.9 µM]
O=C(c1ccc(-c2ccc(Cl)cc2)o1)N1CCN(c2ccc([N+](=O)[O-])cc2Cl)CC1	-20	3%	-7%[46.1 µM]	7.1µM*	-1	3%[10 µM]
CCN(CC)S(=O)(=O)c1ccc(N2CCCC2)c(NC(=O)Cc2ccc(OC)cc2)c1	.	.	-38%	11%	.	.
CN1CCc2nc3sc(C(=O)NCc4ccccc4)c(N)c3cc2C1	.	.	13µM*	5%[9.22 µM]	.	-63%
O=C(NCc1ccc(Cl)cc1)c1cccc(NC(=O)c2ccccc2)c1	-100*	-3%	-18%	-2%	.	28%[10 µM]
CC(=O)N1CC=CC1(CC(C)C)C(=O)NCCc1c[nH]c2ccccc12 (stereo not drawn)	-88*	1%	7%	7%	.	10%
Cc1ccc(S(=O)(=O)N/N=C\c2cccnc2)cc1	-88*	-3%	-5%[46.1 µM]	16%	0	-30%
COc1ccc(C)cc1NC(=O)C(Cc1ccccc1)NS(=O)(=O)c1ccc(Br)s1 (stereo not drawn)	.	.	.	.	-4	.
O=C(c1ccccc1CCc1ccccc1)N1CCN(c2ccccn2)CC1	-84*	-3%	-26%[46.1 µM]	-1%	1	5%
Cc1ccccc1NC(=O)NC1CCCCC1C (stereo not drawn)	.	.	-9%	6%[9.22 µM]	.	14%[10 µM]
Cc1cc(=O)oc2cc(OC(C)C(=O)N3CCOCC3)ccc12 (stereo not drawn)	?	7%	4%[46.1 µM]	1%	0	-1%
COC(=O)COc1ccc(S(=O)(=O)NCc2ccco2)cc1Cl	-103*	5%	-17%[46.1 µM]	-13%	-2	26%
C=CCNC(=S)Nc1nc2c(cc1C(=O)OCC)COC(C)(C)C2	.	.	-19%	6%[9.22 µM]	.	11%[10 µM]
Cc1ccc(N2C(=O)/C(=C\c3ccco3)SC2=S)cc1	31	7.9µM*	-20%[46.1 µM]	2%	3	-12%
CCOC(=O)c1cc2c(nc1NC(=S)Nc1ccccc1)CC(C)(C)OC2	-82*	-4%	1%	-4%	-6	2%[10 µM]
COCCn1c(-c2cccc([N+](=O)[O-])c2)nc2c1c(=O)[nH]c(=O)n2Cc1ccccc1	38	-5%	6%	11%	.	3%[10 µM]
O=C(NCCCn1ccnc1)Nc1cccc2ccccc12	-100*	-3%	6%[46.1 µM]	0%	-13	18%[10 µM]
CCCN1CCN(c2ncnc3scc(C4COc5ccccc5O4)c23)CC1 (stereo not drawn)	.	.	-31%	-17%	.	-3%[10 µM]
CCOC(=O)CCn1c(=O)c2c(nc(Br)n2Cc2ccccc2)n(C)c1=O	24	-7%	-18%[46.1 µM]	13%	-5	-4%[10 µM]
COn1c(C)c(C(C)=O)c2c3nonc3ccc21	-23	-3%	8%[46.1 µM]	35µM*	-7	6%
Cc1c(C(=O)Nc2ccc3c(c2)OCCO3)sc2nc(-c3ccccc3)cn12	42	2%	-29%	16µM*	20	25%[10 µM]
CCOC(=O)/C(C#N)=C/c1ccc(OC(=O)c2ccco2)c(OCC)c1	-27	-2%	17%[46.1 µM]	8.9µM*	?	18%[10 µM]
Cn1c(=O)c2c(nc(SCC(=O)NCc3ccc4c(c3)OCO4)n2Cc2ccc(Cl)cc2)n(C)c1=O	-100*	0%	-28%[46.1 µM]	12%	-3	-2%[10 µM]

Bioassay records (PubChem)
